test system: glycogen synthase kinase-3 (GSK3A per assay name; protocol says GSK3B); experiment: GSK3 binders on small-molecule microarrays, primary screen, biochemical, small-molecule microarray, 635 nm fluorescence, GSK3A (AID 1103); settings: small-molecule microarray binding, fluorescence 635 nm; higher = more signal; also: the record names both GSK3A and GSK3B

Row | SMILES | composite z-score
1 | CCc1cc2c(nc1CC)CCN(CCC(C)=NO[C@H](C)c1cn([C@H](CO)Cc3ccccc3)nn1)C2 | 0.0291
2 | COC(=O)[C@H](C)NC(=O)CCC1CC(OC(=O)NCCc2ccc(F)cc2)CC2(CCCC(COC(=O)NCCC(C)C)O2)O1 (stereo partly drawn) | -0.102
3 | CCN1C(=O)[C@@H]2[C@H]3C(=CC[C@@H]2C1=O)C1(OCCCO1)[C@H]1O[C@H]1[C@H]3O | 1.34
4 | CCCNC(=O)OC[C@H]1O[C@H](CCON=C(C)CCN2CCc3nc(CC)c(CC)cc3C2)C=C[C@@H]1Oc1ccc(OC)cc1 | -0.687
5 | COc1cccc([C@H]2Oc3ccc(OC)cc3C(=NO[C@H](C)c3cn([C@H](CO)Cc4ccccc4)nn3)[C@@H]2O)c1 | -0.617
6 | Cc1ccc(S(=O)(=O)n2c3ccccc3c3nnc(C(=O)c4ccccc4)nc32)cc1 | 0.0643
7 | CCOC(=O)[C@H](Cc1ccccc1)NC(=O)CCC1CC(OC(=O)NCc2ccc3c(c2)OCO3)CC2(CCCC(COC(=O)NCCc3ccccc3OC)O2)O1 (stereo partly drawn) | 1.23
8 | Cn1c(=O)n2n(c1=O)[C@H]1[C@H](O)[C@@H]3O[C@@H]3C(=O)[C@H]1CC2 | 0.778
9 | C[C@@H]1CC[C@H]2C(=O)O[C@@H](Cc3ccccc3)CN2[C@H]1c1ccc(Br)cc1 | 0.177
10 | CCOC(=O)[C@H](CC(C)C)NC(=O)CCC1CC(OC(=O)NCCc2ccc(F)cc2)CC2(CCCC(COC(=O)NCCc3ccc(Cl)cc3)O2)O1 (stereo partly drawn) | 0.46
11 | CO[C@H]1COC(=O)[C@H](C)NC(=O)CC=C[C@@H](C)[C@H](OC)COC(=O)[C@@H](OCc2ccccc2)C=C[C@@H]1C | 0.362
12 | C#CCCCON=C1C[C@@H](O)[C@@H](O)[C@@H]2[C@@H]3C(=O)N(c4ccc(F)cc4F)C(=O)[C@@H]3CC[C@H]12 | 0.678
13 | O=C1C[C@@H](O)[C@@H](O)[C@@H]2[C@@H]3C(=O)N(Cc4ccc5c(c4)OCO5)C(=O)[C@@H]3CC[C@H]12 | 0.7

Reference: PubChem BioAssay
